Calls of active or inactive are those of the source. How the source made its calls: active means hit-call score of the fitted dose curve at least 0.9, where 1 is the maximum; inactive means score below 0.9.
Key:
[1] = target: Paired box protein Pax-6 (Homo sapiens) (UniProt P26367); assay: ATG_Pax6_CIS: Attagene CIS-FACTORIAL HepG2 Assay for human Paired Box 6 (PAX6) (AID 2282956); settings: HepG2 CIS-FACTORIAL PAX6 reporter transcription, RNA readout; actives raise or lower the signal
Method in brief: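 Fluorescent RT-PCR products separated by capillary electrophoresis report PAX6-linked promoter mRNA in HepG2 cells 24 h post-dose. Curves fitted bidirectionally, DMSO as negative control.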

[2] = ATG_PXRE_CIS: Attagene CIS-FACTORIAL HepG2 Assay for human Pregnane X Receptor Element (PXRE) (AID 2282957); settings: HepG2 Attagene CIS-FACTORIAL PXRE reporter, mRNA; actives raise or lower the signal
Method in brief: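 Endogenous transcription factor activity in HepG2 was gauged through induction of reporter mRNA driven by a cis-regulating promoter element, sampled 24 h post-treatment. Activity was fitted in both directions against DMSO negative control.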

[3] = ATG_Sox_CIS: Attagene CIS-FACTORIAL HepG2 Assay for human SRY-box transcription factor (SOX) (AID 2282960); settings: HepG2 Attagene cis-factorial SOX reporter, mRNA; actives raise or lower the signal
Method in brief: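 Reporter transcripts, measured by RT-PCR and capillary electrophoresis of labelled fragments, report endogenous SOX transcription factor activity. Transiently transfected human HepG2 cells receive chemical for 24 h; changes in either direction are fitted relative to DMSO.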

[4] = target: Transcription factor Sp1 (Homo sapiens) (UniProt P08047); assay: ATG_Sp1_CIS: Attagene CIS-FACTORIAL HepG2 Assay for human Specificity Protein 1 (Sp1) (AID 2282961); settings: HepG2 Sp1 cis-reporter transcription, actives raise or lower the signal
Sequence of Transcription factor Sp1 (Homo sapiens) (P08047 whole entry, looked up): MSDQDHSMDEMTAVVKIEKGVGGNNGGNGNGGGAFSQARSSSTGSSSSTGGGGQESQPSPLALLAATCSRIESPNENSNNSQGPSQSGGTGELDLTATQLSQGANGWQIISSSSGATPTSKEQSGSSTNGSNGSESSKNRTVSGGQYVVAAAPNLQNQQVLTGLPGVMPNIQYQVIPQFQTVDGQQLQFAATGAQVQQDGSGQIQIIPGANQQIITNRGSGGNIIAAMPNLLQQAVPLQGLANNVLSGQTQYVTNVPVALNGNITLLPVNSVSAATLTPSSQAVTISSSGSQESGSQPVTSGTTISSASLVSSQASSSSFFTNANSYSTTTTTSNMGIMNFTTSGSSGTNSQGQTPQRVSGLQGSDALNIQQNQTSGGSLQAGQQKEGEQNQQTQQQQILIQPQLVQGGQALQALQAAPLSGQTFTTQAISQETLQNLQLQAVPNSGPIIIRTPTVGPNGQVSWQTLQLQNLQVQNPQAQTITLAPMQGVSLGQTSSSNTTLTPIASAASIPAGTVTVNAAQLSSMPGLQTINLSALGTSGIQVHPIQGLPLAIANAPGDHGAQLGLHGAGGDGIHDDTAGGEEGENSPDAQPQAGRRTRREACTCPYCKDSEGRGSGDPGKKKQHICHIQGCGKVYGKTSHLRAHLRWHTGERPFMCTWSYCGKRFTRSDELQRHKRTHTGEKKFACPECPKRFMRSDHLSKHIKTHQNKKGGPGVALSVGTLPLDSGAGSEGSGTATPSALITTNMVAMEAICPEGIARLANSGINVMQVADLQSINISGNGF
Method in brief: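 Read-out is reporter transcript level, measured by RT-PCR and fluorescent capillary electrophoresis after 24 h chemical treatment. System: transiently transfected HepG2 cells reporting endogenous transcription factor activity; gain or loss fitted against DMSO baseline.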

[5] = ATG_SREBP_CIS: Attagene CIS-FACTORIAL HepG2 Assay for human Sterol Regulatory Element Binding (SREBP) (AID 2282962); settings: HepG2 Attagene cis-factorial SREBP reporter, mRNA; actives raise or lower the signal
Method in brief: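 Endogenous factor activity is measured in HepG2 through multiplexed reporter units under cis-element control. Following a 24 h incubation, reporter transcripts are reverse-transcribed, PCR-amplified and sized by capillary electrophoresis; activity is fitted in both directions relative to DMSO.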

[6] = target: Signal transducer and activator of transcription 3 (Homo sapiens) (UniProt P40763); assay: ATG_STAT3_CIS: Attagene CIS-FACTORIAL HepG2 Assay for human Signal Transducer and Activator of Transcription 3 (STAT3) (AID 2282963); settings: HepG2, Attagene cis-factorial STAT3 reporter transcription; actives raise or lower the signal
Sequence of Signal transducer and activator of transcription 3 (Homo sapiens) (P40763 whole entry, looked up): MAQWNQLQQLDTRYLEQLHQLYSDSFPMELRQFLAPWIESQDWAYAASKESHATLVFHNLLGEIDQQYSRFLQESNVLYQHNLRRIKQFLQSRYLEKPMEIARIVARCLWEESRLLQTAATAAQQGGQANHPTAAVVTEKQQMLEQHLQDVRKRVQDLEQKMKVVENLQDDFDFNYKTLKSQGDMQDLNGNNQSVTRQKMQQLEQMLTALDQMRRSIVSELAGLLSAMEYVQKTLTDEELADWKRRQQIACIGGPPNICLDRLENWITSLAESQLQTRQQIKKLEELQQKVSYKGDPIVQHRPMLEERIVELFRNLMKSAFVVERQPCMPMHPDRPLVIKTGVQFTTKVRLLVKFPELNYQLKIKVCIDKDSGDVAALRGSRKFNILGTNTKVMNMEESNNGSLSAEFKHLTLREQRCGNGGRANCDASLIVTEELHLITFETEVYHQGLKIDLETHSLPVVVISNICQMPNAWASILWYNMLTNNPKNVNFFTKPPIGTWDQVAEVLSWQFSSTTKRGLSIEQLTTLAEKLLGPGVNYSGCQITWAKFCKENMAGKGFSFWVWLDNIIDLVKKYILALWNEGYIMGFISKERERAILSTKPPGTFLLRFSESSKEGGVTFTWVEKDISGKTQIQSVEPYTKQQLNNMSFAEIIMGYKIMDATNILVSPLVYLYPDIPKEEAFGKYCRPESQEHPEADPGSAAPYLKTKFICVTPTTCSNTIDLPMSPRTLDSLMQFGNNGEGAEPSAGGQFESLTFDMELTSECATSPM
Method in brief: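 Uses human liver HepG2 transiently carrying cis-regulated reporter transcription units. Following 24 h dosing, reporter mRNA induction was detected by RT-PCR and capillary electrophoresis, analysed bidirectionally versus DMSO.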

[7] = ATG_TA_CIS: Attagene CIS-FACTORIAL HepG2 Assay for human TA Basal Promoter (AID 2282964); settings: HepG2 Attagene CIS-factorial TA basal promoter reporter; actives raise or lower the signal
Method in brief: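 HepG2 cells transiently transfected with multiplexed cis-promoter reporter units, dosed 24 h. Reporter mRNA measured by RT-PCR, 6-FAM labelling, HpaI digestion and capillary electrophoresis; bidirectional fit versus DMSO baseline, serving as background control.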

[8] = ATG_TCF_b_cat_CIS: Attagene CIS-FACTORIAL HepG2 Assay for human T-Cell-Factor with beta-catenin (TCF/b-cat) (AID 2282965); settings: HepG2 TCF/beta-catenin cis-reporter transcription, actives raise or lower the signal
Method in brief: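 Using capillary electrophoresis as the read-out, labelled reporter cDNA fragments from transiently transfected HepG2 were sized and quantified. Exposure lasted 24 hours; activity in either direction was referenced to DMSO.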

[9] = ATG_RORE_CIS: Attagene CIS-FACTORIAL HepG2 Assay for human RAR-related Orphan Receptor Element (RORE) (AID 2282959); settings: HepG2 Attagene cis-factorial RORE reporter, mRNA; actives raise or lower the signal
Method in brief: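 RORE reporter transcripts reflecting endogenous factor activity were read after 24 h compound exposure of transfected HepG2 cells, using reverse transcription, PCR, fluorescent labelling and capillary electrophoresis sizing. Gain or loss fitted against DMSO.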

Measured: AC50

Sequence of Paired box protein Pax-6 (Homo sapiens) (P26367 whole entry, looked up): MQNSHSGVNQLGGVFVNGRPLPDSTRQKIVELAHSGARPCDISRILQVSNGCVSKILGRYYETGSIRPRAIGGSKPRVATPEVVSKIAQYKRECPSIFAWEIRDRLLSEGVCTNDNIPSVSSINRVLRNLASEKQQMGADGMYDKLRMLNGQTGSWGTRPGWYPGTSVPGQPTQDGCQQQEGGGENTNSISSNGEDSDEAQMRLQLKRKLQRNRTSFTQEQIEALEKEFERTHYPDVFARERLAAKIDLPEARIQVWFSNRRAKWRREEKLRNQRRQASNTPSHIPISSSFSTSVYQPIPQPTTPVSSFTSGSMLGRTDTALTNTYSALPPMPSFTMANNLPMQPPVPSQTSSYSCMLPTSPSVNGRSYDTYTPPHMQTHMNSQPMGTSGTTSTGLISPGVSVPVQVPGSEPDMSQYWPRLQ

CC(C)c1ccc2c(c1)CC[C@H]1[C@](C)(CN)CCC[C@]21C
inactive: [2] | [4] | [5] | [6] | [7]
active: [1] 6.4 µM | [3] 6.13 µM | [8] 5.65 µM

O=[N+]([O-])C1(Br)COCOC1
inactive: [1] | [2] | [9] | [5] | [6] | [7]
active: [4] 50.2 µM | [8] 55.7 µM

C[Si](C)O[Si](C)(C)O[Si](C)(C)O[Si](C)C
inactive: [1] | [9] | [3] | [5] | [6] | [7] | [8]
active: [2] 17 µM

CCCCC(CC)CCC(CC(C)C)OS(=O)(=O)O (centres undefined)
active: [2] 27.2 µM
inactive: [1] | [9] | [4] | [5] | [6] | [7] | [8]

CC(C)(C)C(=O)C=Cc1ccc(Cl)cc1
inactive: [9] | [5]
active: [1] 36.8 µM | [2] 5.18 µM | [3] 25.1 µM | [4] 27.3 µM | [6] 164 µM | [7] 78.2 µM | [8] 53.8 µM

OCCc1ccncc1
inactive: [1] | [2] | [9] | [3] | [4] | [5] | [6] | [7] | [8]

O=C1OC(=O)c2cc(Oc3ccc4c(c3)C(=O)OC4=O)ccc21
inactive: [1] | [2] | [9] | [4] | [5] | [6] | [7] | [8]

C=C(C)[C@@H]1CCC2=CCC[C@@H](C)[C@]2(C)C1
inactive: [1] | [9] | [3] | [4] | [5] | [7] | [8]
active: [2] 1.52 µM

CC1=NC(C)OC1C (centres undefined)
inactive: [1] | [9] | [4] | [5] | [6] | [7]
active: [2] 7.08 µM | [8] 100 µM

CC1OC1C1CCC2(C)OC2C1 (centres undefined)
active: [2] 36.7 µM
inactive: [1] | [9] | [3] | [4] | [5] | [6] | [7] | [8]

Cc1cc(C)c(C(=O)O)c(C)c1
inactive: [1] | [2] | [9] | [3] | [4] | [5] | [6] | [7] | [8]

O=C1c2cccc(O)c2C(=O)c2c(O)cc(CO)cc21
active: [2] 8.72 µM
inactive: [1] | [9] | [3] | [4] | [5] | [6] | [7] | [8]

Cc1cc(=O)n(-c2ccccc2)n1C
inactive: [1] | [2] | [9] | [4] | [5] | [6] | [7] | [8]

Nc1nc2ccccc2[nH]1
inactive: [1] | [2] | [3] | [4] | [5] | [6] | [7] | [8]

O=C(O)c1cc(Cl)cc([N+](=O)[O-])c1Cl
inactive: [1] | [2] | [9] | [3] | [4] | [5] | [7] | [8]

COc1c2ccoc2cc2oc(=O)ccc12
inactive: [1] | [9] | [3] | [5] | [6] | [7] | [8]
active: [2] 26.9 µM

COc1ccc2nc(N)sc2c1
inactive: [1] | [2] | [9] | [3] | [4] | [5] | [7] | [8]

NC(=O)OCC(COC(N)=O)c1ccccc1
inactive: [1] | [2] | [9] | [3] | [4] | [5] | [6] | [7] | [8]

O=C1CCCC1
active: [2] 62.7 µM
inactive: [1] | [9] | [3] | [4] | [5] | [6] | [7] | [8]

From PubChem BioAssay (EPA / NIEHS)
